This is a sample that favours compounds with a hit; in the whole collection about 11% have one here.
NS1 inh: influenza NS1 inhibition; Potency, µM (highest dose often 46.1 µM), for the others: at the top dose activity, positive = more growth; 0.4% of 270,000 active; calls by dose curve; also: actives are rising curves; nearly all actives have a fitted effect of over 50% in size
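Recovery from NS1-induced slow growth read by OD600 in budding yeast switched to galactose assay medium (pH 6.0, -URA) at 1:100 dilution. Compound 23 nl per well; the matching strain lacking NS1 serves as control.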
HCV inh: inhibitors of hepatitis C virus infection; Huh7.5.1 HCVcc-Cre infection, luciferase reporter, 44 h; Potency, µM (series often up to 41.8 µM), for the others: at the top dose activity change, negative = inhibition, actives largely listed as inhibitors; 3.4% of 340,000 active; AID 651820; also: % is scaled to controls: 0 for no effect and ±100 for the full control effect
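After 44 h co-culture of compound, cells and HCVcc-Cre (~0.5 moi), substrate is added for 15 min at room temperature and luciferase measured over 15 sec. Cells were seeded at 1,000/well and pre-cultured 4 h.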
Pf growth 96h: P. falciparum growth inhibition at 96 hour, primary screen for plastid delayed-death inhibitors; P. falciparum luciferase reporter growth, 96 h; Potency, µM (doses to about 28.7 µM), for inactives: at the top dose activity change, negative = inhibition, actives largely listed as inhibitors; 6.9% of 320,000 active; AID 504834; also: % is scaled to controls: 0 for no effect and ±100 for the full control effect
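Erythrocytes infected with luciferase-expressing P. falciparum were dispensed at 2% hematocrit and 0.05% parasitemia (final), then incubated with compounds 96 hours at 37 C in 5% CO2. Luminescence after detection reagent addition reported growth.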
VACV mCherry inh: vaccinia inhibition (mCherry reporter). Vaccinia virus mCherry reporter infection, fluorescence. Potency, µM (highest dose often 36.5 µM), inactives show top-dose activity change, negative = inhibition, most hits filed as inhibitors. 0.63% of 310,000 active. AID 720579; calls by dose curve; tested in A549 cells; also: % is scaled to controls: 0 for no effect and ±100 for the full control effect; nearly all actives have a fitted effect of over 35% in size
Pf growth 48h: inhibits P. falciparum growth in the first generation, 48 h | 5.9% of 310,000 active | P. falciparum luciferase growth in erythrocytes, 48 h | AID 504832 | Potency, µM (doses to about 28.7 µM), inactives show at the highest dose activity change, negative = inhibition, usual class: inhibitors; also: % is scaled to controls: 0 for no effect and ±100 for the full control effect
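Parasite viability was followed by luminescence of a genomically integrated firefly luciferase. Cultures held 0.1% parasitemia at 2% hematocrit (final), incubated under 5% CO2 at 37 C.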
Vaccinia Venus: vaccinia inhibition (Venus reporter); Potency, µM (series often up to 36.5 µM), for the others: top-dose activity change, negative = inhibition, actives largely listed as inhibitors; Vaccinia virus Venus reporter expression, fluorescence; 0.46% of 330,000 active; calls by dose curve; tested in A549 cells; also: % is scaled to controls: 0 for no effect and ±100 for the full control effect; nearly all actives have a fitted effect of over 30% in size
Numbers without * were called inactive; i = inactive; ? = inconclusive; . = no result given; [ ] = dose if it differs, or a comment. Unless noted, calls follow the shape of the dose curve; as a rule, active = well fitted inhibition curve with a large enough effect; inconclusive = small, poorly fitted or top-dose-only effect, or another doubt; inactive = no such curve, though single readings can be large or run the other way. Potency is read from the fitted curve at half-maximal effect.

SMILES	NS1 inh	HCV inh	Pf growth 96h	VACV mCherry inh	Pf growth 48h	Vaccinia Venus
CCC(C)NC(=O)C1CCN(C(=O)COc2ccc3c4c(c(=O)oc3c2C)CCCC4)CC1 (stereo not drawn)	10%	-18%	?	.	?	.
COc1ccccc1N(C)S(=O)(=O)c1ccc(C(=O)Nc2cc(F)ccc2C)cc1	.	6.3µM*	.	-3%	.	-12%
CCn1c(=O)c(C(=O)CN(C)CC(=O)Nc2ccccc2Br)c(N)n(Cc2ccccc2)c1=O	.	?	?	-2%	10µM*	-23%
CCCn1c(=N)n(CC(O)c2ccc(C)cc2)c2ccccc21 (stereo not drawn)	-1%	-22%	4.1µM*	i	5.2µM*	-22%
CCCCNC(=O)N1CCN(c2ccnc3cc(Cl)ccc23)CC1	-1%	-3%	3.7µM*	-18%	4.7µM*	-22%
O=C(Nc1cccc(-c2cccc(Cl)c2)c1)C1CCN(Cc2ccc(CO)o2)CC1	10%	10µM*	?	?	-17%	-19%
Cc1cc(NCc2ccc(F)cc2)nc2cc(Cl)ccc12	-90%	?	-6%	.	55%	.
COc1ccc2c3n(nc2c1)CCN=C3c1cc(Cl)c(N)c(Cl)c1	.	?	?	i	13µM*	?
COc1cccc(C2C(C(=O)Nc3cccnc3)=C(C)Nc3nnnn32)c1OC (stereo not drawn)	-7%	-5%	20%	.	?	.
Cc1ccc(NC(=S)NNC(=O)c2nnn(-c3ccccc3)c2C)cc1	26%	15%	42%	-3%	25%	-12%
Cc1ccccc1C(=O)Nc1ccccc1C(=O)NC1CC1	-2%	-13%	-9%	1%	11%	7%
Cc1cccc(-c2nc(C#N)c(N3CCCCCC3)o2)c1	-6%	25µM*	.	i	11%	-13%
Nc1nc(=O)n(C2OC(CO)C(O)C2O)cc1F (stereo not drawn)	.	.	.	2µM*	.	-14%
O=c1[nH]c2cc3c(cc2cc1CN(CC1CCCO1)S(=O)(=O)c1ccc(Cl)cc1)OCCO3 (stereo not drawn)	-3%	7%	12µM*	-10%	39%	-5%
CCOC(=O)C1=C(C)OC(N)=C(C(=O)OCC)[C@@]12C(=O)N(CC(N)=O)c1ccccc12	6%	7%	32%	i	0%	-9%
COc1ccccc1N(C)S(=O)(=O)c1ccc(C(=O)NCc2ccc3c(c2)OCO3)cc1	.	?	?	-29%	9.3µM*	-19%
O=C(c1cccc(F)c1)N1CCN(Cc2ccco2)CC1	7%	16%	6.6µM*	.	8%	-6%
Cc1cc(NC(=O)c2ccccc2Cl)ccc1NC(=O)c1ccccc1Cl	-9%	?	142%	.	3%	.
CCOC(=O)c1ccccc1NC(=O)C1COc2ccccc2O1 (stereo not drawn)	-61%	?	?	.	?	-28%
O=C(O)CCC(=O)Nc1nnc(C(F)(F)F)s1	3%	0%	18%	.	5%	?
CCOC(=O)c1c(NC(=O)C(=O)N/N=C/c2ccccc2O)sc2c1CCCCC2	-6%	?	0.93µM*	i	0.66µM*	-10%
COc1ccc(CN(C(=O)c2ccco2)c2ccc(Br)cc2)cc1OC	-9%	-2%	-1%[5.75 µM]	-7%	?	7%
CCOC(=O)c1c(NC(=O)CSc2nncs2)sc(C)c1C	-4%	-3%	12%	.	14%	-7%
COc1ccc(-n2c(SCC(=O)Nc3nccs3)nc3c(c2=O)SC(C)C3)cc1 (stereo not drawn)	-3%	1%	1µM*	?	1.7µM*	-27%
Cc1ccc(OCC(=O)Nc2ccc3c(c2)C(=O)NC3=O)cc1	6%	5%	?	.	5%	.
SMILES	NS1 inh	HCV inh	Pf growth 96h	VACV mCherry inh	Pf growth 48h	Vaccinia Venus
S=C(NCc1cccnc1)Nc1cc(Cl)cc(Cl)c1	-6%	7%	?	.	2.9µM*	.
CN(Cc1ccccc1)c1ncnc2[nH]ncc12	.	-23%	.	i	.	-14%
COc1ccc(N2CCN(C(=O)c3cc(S(=O)(=O)N4CCCCCC4)ccc3OC)CC2)cc1	.	-19%	?	0%	12µM*	-18%
O=c1c2c3c(sc2nc2n1CCC2)CCC3	?	12%	0.33µM*	-9%	20%	-21%
Cc1c(C)n(CCc2ccccc2)c2ncnc(NCCCN(C)C)c12	8%	?	?	7.1µM*	?	?
O=C(c1ccc(Cl)cc1)c1ccccc1C(=O)N1CCOCC1	-4%	-2%	38%	i	10%	-4%
CCc1ccc(C(=O)CSc2nc3cc(S(=O)(=O)N4CCOCC4)ccc3n2CC)cc1	24%	?	10µM*	-18%	?	-9%
CSCCC(NS(=O)(=O)c1cccc(C(F)(F)F)c1)C(=O)N(C)Cc1ccc2c(c1)OCCO2 (stereo not drawn)	-10%	-1%	-26%	-26%	?	-12%
CCC(C)c1ccccc1N1CC(C(=O)N2CCN(S(=O)(=O)c3ccccc3Br)CC2)CC1=O (stereo not drawn)	.	-12%	12µM*	-9%	?	-12%
CN(C)CCCN(C(=O)CCOc1ccccc1)c1nc2c(F)cccc2s1	.	?	54%	.	7%	.
COC(=O)c1oc2ccc(Br)cc2c1NC(=O)CCN1CCOCC1	-2%	2%	?	.	6%	.
CC(NC(=O)c1ccc2c(c1)CCN2S(=O)(=O)c1ccc(Cl)cc1)c1ccccc1 (stereo not drawn)	.	.	.	-12%	.	-4%
CCC12CN3CCN(CC(C3)/C1=N\NC(=O)c1ccc(C(C)(C)C)cc1)C2	25%	?	16%	-22%	29%	-11%
COC(=O)c1cc(CNC(=O)c2sccc2-c2ccccc2)ccc1OC	-6%	11µM*	7%	.	2%	.
Cc1cc(NC(=O)C(C)SCC(=O)N(C)CC(=O)Nc2ccccc2C(F)(F)F)no1 (stereo not drawn)	.	8%	19%	-8%	-25%	-5%

Screening results deposited in PubChem BioAssay by National Center for Advancing Translational Sciences (NCATS).
